Experimental data as given in PubChem BioAssay AID1159580 (chemical genetic matrix, 2015).
About 2,000 (36%) of roughly 5,500 compounds were called active. Another 18% or so got no clear call; they are omitted. Rule as the data show it: active = normalized growth mostly below about 0.91 (no sharp cut-off); inconclusive = no clear call, values can overlap the other calls; inactive = mostly above about 0.92. This is one part of the list.

Assay: chemical genetic growth profiling, strain panel (AID 1159580);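 also: tested at 20 µM; growth read once vehicle control cultures reached saturation at 30 °C; 1 = growth at the plate median or of vehicle wells; lower values mean less growth of the strain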
Conditions: S. cerevisiae deletion strains, growth OD

Measured: normalized growth

CCCN1CC(CSC)CC2c3cccc4[nH]cc(c34)CC21 (stereo unspecified)
inactive: locus YAL040C, strain CLN3, stronger effect = lower value 1 | locus YCL061C, strain MRC1 (second series), stronger effect = lower value 0.998 | locus YDR150W, strain NUM1, stronger effect = lower value 0.997 | locus YDR363W, strain ESC2, stronger effect = lower value 0.989 | locus YER002W, strain NOP16, stronger effect = lower value 1.01 | locus YGR078C, strain PAC10, stronger effect = lower value 1.01 | locus YMR307W, strain GAS1, stronger effect = lower value 0.999 | locus YNL128W, strain TEP1, stronger effect = lower value 1.02 | locus YNL153C, strain GIM3, stronger effect = lower value 0.998 | locus YNL175C, strain NOP13, stronger effect = lower value 1.02 | locus YNL197C, strain WHI3, stronger effect = lower value 1.01 | locus YNL224C, strain SQS1, stronger effect = lower value 1.08 | locus YOR083W, strain WHI5 (second series), stronger effect = lower value 1.02

COC(=O)[C@H](Cc1ccccc1)NC(=O)/C(=C1\OC(=O)C(c2ccccc2)=C1O)c1ccccc1
inactive: locus YHR030C, strain SLT2, stronger effect = lower value 1.05 | locus YHR079C, strain IRE1, stronger effect = lower value 1.06 | locus YJL095W, strain BCK1, stronger effect = lower value 0.998 | locus YJR066W, strain TOR1, stronger effect = lower value 0.992 | locus YLR113W, strain HOG1, stronger effect = lower value 0.961 | locus YNL183C, strain NPR1, stronger effect = lower value 0.98 | locus YOR231W, strain MKK1, stronger effect = lower value 1.04 | locus YPL256C, strain CLN2, stronger effect = lower value 1.05
